Compounds without any hit were thinned out: in the full panel of roughly 83,000, 20% have a hit.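 Single-dose data. Exposure time 48 hours. Values below 10 considered active.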 Activity calls are given as the source filed them.
test system: UO-31 renal; assay: NCI-60 one-dose screen, 48 h (100 = growth as untreated, 0 = no growth, -100 = all killed); conditions: 10 µM

SMILES	growth
CCOC(=O)c1cc(C(=O)c2cc(OC)c(OC)c(OC)c2)n2ncc3ccccc3c12	75.6% (inactive)
Cc1c(Cl)cccc1NC(=O)CCCl	86.6% (inactive)
Cc1ccc(S(=O)(=O)N(C)CCCCCC(=O)O)cc1	88.3% (inactive)
COc1cc(-c2nn(-c3cccc(NC(=O)NCCNS(=O)(=O)c4ccc(Cl)cc4)c3)cc2-c2ccncc2)ccc1Cl	21.1% (inactive)
CC(=O)Oc1cc(OC(C)=O)c2ccccc2c1OC(C)=O	62.6% (inactive)
COc1cc(-c2nn(-c3cccc(NC(=O)CN4CCOCC4)c3)cc2-c2cccnc2)ccc1Cl	68.6% (inactive)
Cc1ccc(NCCNCC(C)(C)O)c2c(=O)c3ccc(Cl)cc3sc12	41.2% (inactive)
COC(=O)C1(O)NC(=C(C#N)C#N)C(C#N)=C1C(=O)c1ccc(OC)c(OC)c1 (stereo not given)	86.7% (inactive)
CCN(CC)CCOc1ccc2c(c1O)C(=O)c1ccccc1C2=O	67.3% (inactive)
COc1cc(-c2nn(-c3ccc(NC(=O)NCCCNC(=O)c4ccccc4)cc3)cc2-c2ccncc2)ccc1Cl	29.6% (inactive)
COc1ccc2nc(-c3ccc(Cl)cc3)cc(-c3nnc(SC/C(=N\O)c4ccccc4)n3-c3ccccc3)c2c1	78.2% (inactive)
CCOS(=O)(=O)c1c(C(C)C)cc(C(C)C)cc1C(C)C	92.2% (inactive)
O=S(=O)(O)c1cccc(Nc2ccc3ccccc3c2)c1	68.9% (inactive)
CN(C)CCCSc1ccccc1NC1=C(Cl)C(=O)C(Nc2ccccc2SCCCN(C)C)=C(Cl)C1=O	35% (inactive)
Brc1ccc2c(c1)-c1ccccc1C1=NCCN12	-16.6% (active)
CC(C)CCN(CCC(C)C)CC(=O)Nc1ccc(S(=O)(=O)c2ccc(NC(=O)CN(CCC(C)C)CCC(C)C)cc2)cc1	63.3% (inactive)
CCNCC(=O)Nc1ccc(C(=O)OCC)cc1	95% (inactive)
O=C(NCCCNS(=O)(=O)c1ccc(Cl)cc1)Nc1ccc(-n2cc(-c3ccncc3)c(-c3ccc(Cl)c(O)c3)n2)cc1	40.9% (inactive)
C1CN(CC2CCC(CN3CCOCC3)O2)CCO1 (stereo not given)	93.6% (inactive)
CCN(CC)CC(=O)N(CC)c1ccc(C)c(Cl)c1	90.7% (inactive)

SMILES	growth
CC(CN(C)C)Oc1ccc(OC(C)CN(C)C)c2c1C(=O)c1ccccc1C2=O (stereo not given)	63.5% (inactive)
O=C1c2ccccc2C(=O)c2c1ccc(C(Br)Br)c2[N+](=O)[O-]	50.6% (inactive)
COc1cc(-c2nn(-c3cccc(NC(=O)CCN4CCN(c5ccccc5)CC4)c3)cc2-c2ccncc2)ccc1Cl	37.8% (inactive)
O=C(Nc1ccc(F)cc1)c1cc2ccccc2cc1O	63.9% (inactive)
O=C(Nc1ccc2c(O)cc(S(=O)(=O)O)cc2c1)c1ccc([N+](=O)[O-])cc1	91.4% (inactive)
CN(C)CCCOc1cccc(NC2=C(Cl)C(=O)C(Nc3cccc(OCCCN(C)C)c3)=C(Cl)C2=O)c1	-92.7% (active)
COc1cc(OC)c2c(=O)c(O)c(-c3ccccc3)oc2c1	53.8% (inactive)
CC(=O)Nc1ccc(CC[C@H]2CCC/C=C/[C@@H]3C[C@H](O)C[C@H]3[C@H](O)/C=C/C(=O)O2)cc1	6.87% (active)
Nc1ncnc2c1ncn2C1(CO)OCC(O)C(O)C1O (stereo not given)	87.9% (inactive)
O=C(Nc1cccc2c1CCCC2)c1cc2ccccc2cc1O	17.5% (inactive)
CN(C)CCCOc1ccccc1NC1=C(Cl)C(=O)C(Nc2ccccc2OCCCN(C)C)=C(Cl)C1=O	-99% (active)
O=C(N/N=C/c1ccc([N+](=O)[O-])cc1)c1ccccc1Nc1cccc(C(F)(F)F)c1	78.4% (inactive)
NNC(=O)Oc1c(Cl)cc(Cl)cc1[N+](=O)[O-]	87.4% (inactive)
Nc1ccc(/C=N/Nc2ccnc3c(O)cccc23)c2cccnc12	55.8% (inactive)
O=S(=O)(O)c1ccc(Cl)cc1	88.7% (inactive)
COc1cc(-c2nn(-c3cccc(NC(=O)NCCNC(=O)c4cccc(C(F)(F)F)c4)c3)cc2-c2ccncc2)ccc1Cl	62.1% (inactive)
CCOC(=O)c1cc(C(=O)c2cc(OC)c(OC)c(OC)c2)n2ccc(-c3cc[n+](CC(=O)c4cc(OC)c(OC)c(OC)c4)cc3)cc12	66.1% (inactive)
CCOC(=O)c1cc(C(=O)c2cc(OC)c(OC)c(OC)c2)n2nc(C)ccc12	39.9% (inactive)
CCOC(=O)c1cc(C(=O)c2ccc(Cl)cc2)n2ccc(-c3cc[n+](CC(=O)c4ccc(OC)cc4)cc3)cc12	73.5% (inactive)
C/C=C/CSC(C)(C)C(=O)NC	93.8% (inactive)

test system: TK-10 renal; assay: as above; conditions: 10 µM

SMILES	growth
CCOC(=O)c1cc(C(=O)c2cc(OC)c(OC)c(OC)c2)n2ncc3ccccc3c12	97.3% (inactive)
Cc1c(Cl)cccc1NC(=O)CCCl	89.3% (inactive)
Cc1ccc(S(=O)(=O)N(C)CCCCCC(=O)O)cc1	89.4% (inactive)
COc1cc(-c2nn(-c3cccc(NC(=O)NCCNS(=O)(=O)c4ccc(Cl)cc4)c3)cc2-c2ccncc2)ccc1Cl	5.09% (active)
CC(=O)Oc1cc(OC(C)=O)c2ccccc2c1OC(C)=O	150% (inactive)
COc1cc(-c2nn(-c3cccc(NC(=O)CN4CCOCC4)c3)cc2-c2cccnc2)ccc1Cl	125% (inactive)
Cc1ccc(NCCNCC(C)(C)O)c2c(=O)c3ccc(Cl)cc3sc12	74.2% (inactive)
COC(=O)C1(O)NC(=C(C#N)C#N)C(C#N)=C1C(=O)c1ccc(OC)c(OC)c1 (stereo not given)	122% (inactive)
CCN(CC)CCOc1ccc2c(c1O)C(=O)c1ccccc1C2=O	78% (inactive)
COc1cc(-c2nn(-c3ccc(NC(=O)NCCCNC(=O)c4ccccc4)cc3)cc2-c2ccncc2)ccc1Cl	59.3% (inactive)
COc1ccc2nc(-c3ccc(Cl)cc3)cc(-c3nnc(SC/C(=N\O)c4ccccc4)n3-c3ccccc3)c2c1	111% (inactive)
CCOS(=O)(=O)c1c(C(C)C)cc(C(C)C)cc1C(C)C	95.1% (inactive)
O=S(=O)(O)c1cccc(Nc2ccc3ccccc3c2)c1	115% (inactive)
CN(C)CCCSc1ccccc1NC1=C(Cl)C(=O)C(Nc2ccccc2SCCCN(C)C)=C(Cl)C1=O	13.8% (inactive)
Brc1ccc2c(c1)-c1ccccc1C1=NCCN12	-12.5% (active)
CC(C)CCN(CCC(C)C)CC(=O)Nc1ccc(S(=O)(=O)c2ccc(NC(=O)CN(CCC(C)C)CCC(C)C)cc2)cc1	96.4% (inactive)
CCNCC(=O)Nc1ccc(C(=O)OCC)cc1	86.2% (inactive)
O=C(NCCCNS(=O)(=O)c1ccc(Cl)cc1)Nc1ccc(-n2cc(-c3ccncc3)c(-c3ccc(Cl)c(O)c3)n2)cc1	62.5% (inactive)
C1CN(CC2CCC(CN3CCOCC3)O2)CCO1 (stereo not given)	95.8% (inactive)
CCN(CC)CC(=O)N(CC)c1ccc(C)c(Cl)c1	93.6% (inactive)

SMILES	growth
CC(CN(C)C)Oc1ccc(OC(C)CN(C)C)c2c1C(=O)c1ccccc1C2=O (stereo not given)	42.7% (inactive)
O=C1c2ccccc2C(=O)c2c1ccc(C(Br)Br)c2[N+](=O)[O-]	73.2% (inactive)
COc1cc(-c2nn(-c3cccc(NC(=O)CCN4CCN(c5ccccc5)CC4)c3)cc2-c2ccncc2)ccc1Cl	23.5% (inactive)
O=C(Nc1ccc(F)cc1)c1cc2ccccc2cc1O	141% (inactive)
O=C(Nc1ccc2c(O)cc(S(=O)(=O)O)cc2c1)c1ccc([N+](=O)[O-])cc1	102% (inactive)
CN(C)CCCOc1cccc(NC2=C(Cl)C(=O)C(Nc3cccc(OCCCN(C)C)c3)=C(Cl)C2=O)c1	-99.3% (active)
COc1cc(OC)c2c(=O)c(O)c(-c3ccccc3)oc2c1	96.8% (inactive)
CC(=O)Nc1ccc(CC[C@H]2CCC/C=C/[C@@H]3C[C@H](O)C[C@H]3[C@H](O)/C=C/C(=O)O2)cc1	-45.5% (active)
Nc1ncnc2c1ncn2C1(CO)OCC(O)C(O)C1O (stereo not given)	87.3% (inactive)
O=C(Nc1cccc2c1CCCC2)c1cc2ccccc2cc1O	88.1% (inactive)
CN(C)CCCOc1ccccc1NC1=C(Cl)C(=O)C(Nc2ccccc2OCCCN(C)C)=C(Cl)C1=O	-98.3% (active)
O=C(N/N=C/c1ccc([N+](=O)[O-])cc1)c1ccccc1Nc1cccc(C(F)(F)F)c1	173% (inactive)
NNC(=O)Oc1c(Cl)cc(Cl)cc1[N+](=O)[O-]	94.1% (inactive)
Nc1ccc(/C=N/Nc2ccnc3c(O)cccc23)c2cccnc12	97.7% (inactive)
O=S(=O)(O)c1ccc(Cl)cc1	88.2% (inactive)
COc1cc(-c2nn(-c3cccc(NC(=O)NCCNC(=O)c4cccc(C(F)(F)F)c4)c3)cc2-c2ccncc2)ccc1Cl	90% (inactive)
CCOC(=O)c1cc(C(=O)c2cc(OC)c(OC)c(OC)c2)n2ccc(-c3cc[n+](CC(=O)c4cc(OC)c(OC)c(OC)c4)cc3)cc12	13.5% (inactive)
CCOC(=O)c1cc(C(=O)c2cc(OC)c(OC)c(OC)c2)n2nc(C)ccc12	78% (inactive)
CCOC(=O)c1cc(C(=O)c2ccc(Cl)cc2)n2ccc(-c3cc[n+](CC(=O)c4ccc(OC)cc4)cc3)cc12	124% (inactive)
C/C=C/CSC(C)(C)C(=O)NC	103% (inactive)

From PubChem BioAssay (NCI)
